# Measured values published in PubChem BioAssay (NCI).
# Compounds without any hit were thinned out: in the full panel of roughly 83,000, 20% have a hit.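 96-well plates, one dose, 48 hours. Percent growth reported; active if below 10.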 Values without a mark were called inactive. Calls of active or inactive are those of the source.
# Legend:
# Assay in all cases: NCI-60 one-dose screen, 48 h (100 = growth as untreated, 0 = no growth, -100 = all killed)
# SK-MEL-2 melanoma = tested on: SK-MEL-2 melanoma
# EKVX NSCLC = tested on: EKVX NSCLC
# SN12C renal = tested on: SN12C renal
# UO-31 renal = tested on: UO-31 renal
# TK-10 renal = tested on: TK-10 renal
# ACHN renal = tested on: ACHN renal
# CAKI-1 renal = tested on: CAKI-1 renal
# A498 renal = tested on: A498 renal
# CCRF-CEM leukemia = tested on: CCRF-CEM leukemia
# MOLT-4 leukemia = conditions: 10 µM unless noted
structure (smiles),measurement,setting,value
Cc1ccc2nc(SCc3ccccc3F)n(-c3ccccc3)c(=O)c2c1,growth,SK-MEL-2 melanoma; 10 µM unless noted,102%
same,growth,EKVX NSCLC; 10 µM unless noted,59.9%
same,growth,SN12C renal; 10 µM unless noted,90.6%
same,growth,UO-31 renal; 10 µM unless noted,83.7%
same,growth,TK-10 renal; 10 µM unless noted,90.2%
same,growth,ACHN renal; 10 µM unless noted,92.9%
same,growth,CAKI-1 renal; 10 µM unless noted,83.3%
same,growth,A498 renal; 10 µM unless noted,137%
same,growth,CCRF-CEM leukemia; 10 µM unless noted,73%
same,growth,MOLT-4 leukemia,73.3%
CC/C(=C(\c1ccc(O)cc1)c1ccc(OCCN(C)C(=O)CCOCCNC(=O)c2ccc3c(c2)CN([C@@H]2CCC(=O)NC2=O)C3=O)cc1)c1ccccc1,growth,SK-MEL-2 melanoma; 1 µM,103%
same,growth,SK-MEL-2 melanoma; 10 µM,101%
same,growth,EKVX NSCLC; 1 µM,100%
same,growth,EKVX NSCLC; 10 µM,89.1%
same,growth,SN12C renal; 1 µM,91.3%
same,growth,SN12C renal; 10 µM,95.7%
same,growth,UO-31 renal; 1 µM,91.9%
same,growth,UO-31 renal; 10 µM,89.9%
same,growth,TK-10 renal; 1 µM,99%
same,growth,TK-10 renal; 10 µM,88.5%
same,growth,ACHN renal; 1 µM,103%
same,growth,ACHN renal; 10 µM,106%
same,growth,CAKI-1 renal; 1 µM,101%
same,growth,CAKI-1 renal; 10 µM,94.5%
same,growth,A498 renal; 1 µM,93.3%
same,growth,A498 renal; 10 µM,89.6%
same,growth,CCRF-CEM leukemia; 1 µM,24.5%
same,growth,CCRF-CEM leukemia; 10 µM,26.1%
O=C(CSc1nnc(-c2ccc(-c3nc4ccc(Cl)cc4[nH]3)cc2)o1)Nc1ccccc1,growth,SK-MEL-2 melanoma; 10 µM unless noted,54.5%
same,growth,EKVX NSCLC; 10 µM unless noted,21.1%
same,growth,SN12C renal; 10 µM unless noted,4.03% (active)
same,growth,UO-31 renal; 10 µM unless noted,60.6%
same,growth,TK-10 renal; 10 µM unless noted,114%
same,growth,ACHN renal; 10 µM unless noted,-56.4% (active)
same,growth,CAKI-1 renal; 10 µM unless noted,-33.5% (active)
same,growth,A498 renal; 10 µM unless noted,130%
same,growth,CCRF-CEM leukemia; 10 µM unless noted,41.5%
same,growth,MOLT-4 leukemia,10.7%
O=C1Nc2ccccc2/C1=C\c1ccc(OCC(=O)c2ccc(Br)cc2)cc1,growth,SK-MEL-2 melanoma; 10 µM unless noted,72.4%
same,growth,EKVX NSCLC; 10 µM unless noted,65.6%
same,growth,SN12C renal; 10 µM unless noted,62.7%
same,growth,UO-31 renal; 10 µM unless noted,48.5%
same,growth,TK-10 renal; 10 µM unless noted,94.9%
same,growth,ACHN renal; 10 µM unless noted,70%
same,growth,CAKI-1 renal; 10 µM unless noted,67.8%
same,growth,A498 renal; 10 µM unless noted,100%
same,growth,CCRF-CEM leukemia; 10 µM unless noted,58.2%
same,growth,MOLT-4 leukemia,8.54% (active)
COc1ccc(-c2cc(-c3cc(C(C)C)c(O)cc3C)nn2-c2ccc(S(N)(=O)=O)cc2)cc1,growth,SK-MEL-2 melanoma; 10 µM unless noted,54.7%
same,growth,EKVX NSCLC; 10 µM unless noted,61.1%
same,growth,SN12C renal; 10 µM unless noted,16%
same,growth,UO-31 renal; 10 µM unless noted,39.1%
same,growth,TK-10 renal; 10 µM unless noted,58%
same,growth,ACHN renal; 10 µM unless noted,55.8%
same,growth,CAKI-1 renal; 10 µM unless noted,63.9%
same,growth,A498 renal; 10 µM unless noted,87.7%
same,growth,CCRF-CEM leukemia; 10 µM unless noted,12.2%
same,growth,MOLT-4 leukemia,14.7%
CN1CCN(C(=O)CCN(C(=O)Oc2cc3c(c4ccccc24)[C@H](CCl)CN3C(=O)c2cc3cc(OCCCN4CCC4)ccc3[nH]2)[C@H]2CCSSC2)CC1,growth,SK-MEL-2 melanoma; 10 µM unless noted,-83% (active)
same,growth,EKVX NSCLC; 10 µM unless noted,-89.3% (active)
same,growth,SN12C renal; 10 µM unless noted,0.64% (active)
same,growth,UO-31 renal; 10 µM unless noted,-37.7% (active)
same,growth,TK-10 renal; 10 µM unless noted,-25.7% (active)
same,growth,ACHN renal; 10 µM unless noted,-30.5% (active)
same,growth,CAKI-1 renal; 10 µM unless noted,-58.3% (active)
same,growth,A498 renal; 10 µM unless noted,-40.9% (active)
same,growth,CCRF-CEM leukemia; 10 µM unless noted,-35.6% (active)
same,growth,MOLT-4 leukemia,-35.3% (active)
Cc1cccc(C)c1Nc1nnc(-c2c[nH]c3ccccc23)o1,growth,SK-MEL-2 melanoma; 10 µM unless noted,99.5%
same,growth,EKVX NSCLC; 10 µM unless noted,74.6%
same,growth,SN12C renal; 10 µM unless noted,87.8%
same,growth,UO-31 renal; 10 µM unless noted,65.3%
same,growth,TK-10 renal; 10 µM unless noted,148%
same,growth,ACHN renal; 10 µM unless noted,93.9%
same,growth,CAKI-1 renal; 10 µM unless noted,82.7%
same,growth,A498 renal; 10 µM unless noted,134%
same,growth,CCRF-CEM leukemia; 10 µM unless noted,106%
same,growth,MOLT-4 leukemia,91.1%
OCCn1cc(-c2nc3ccc4[nH]ncc4c3c3c2CCCC3)cn1,growth,SK-MEL-2 melanoma; 10 µM unless noted,43.3%
same,growth,EKVX NSCLC; 10 µM unless noted,32.8%
same,growth,SN12C renal; 10 µM unless noted,36.7%
same,growth,UO-31 renal; 10 µM unless noted,22.3%
same,growth,TK-10 renal; 10 µM unless noted,16.5%
same,growth,ACHN renal; 10 µM unless noted,16.3%
same,growth,CAKI-1 renal; 10 µM unless noted,1.75% (active)
same,growth,A498 renal; 10 µM unless noted,-3.55% (active)
same,growth,CCRF-CEM leukemia; 10 µM unless noted,48.4%
same,growth,MOLT-4 leukemia,31.2%
COC(=O)c1cc(C(=O)C(F)(F)F)n2c3ccccc3c3ccccc3c12,growth,SK-MEL-2 melanoma; 10 µM unless noted,97.6%
same,growth,EKVX NSCLC; 10 µM unless noted,78.3%
same,growth,SN12C renal; 10 µM unless noted,53.1%
same,growth,UO-31 renal; 10 µM unless noted,39%
same,growth,TK-10 renal; 10 µM unless noted,73.7%
same,growth,ACHN renal; 10 µM unless noted,18.2%
same,growth,CAKI-1 renal; 10 µM unless noted,43.1%
same,growth,A498 renal; 10 µM unless noted,120%
same,growth,CCRF-CEM leukemia; 10 µM unless noted,97.6%
same,growth,MOLT-4 leukemia,97.4%
CCCCCCCCc1ccc(C(=O)Nc2cccc(O)c2)cc1,growth,SK-MEL-2 melanoma; 10 µM unless noted,83.8%
same,growth,EKVX NSCLC; 10 µM unless noted,66.4%
same,growth,SN12C renal; 10 µM unless noted,65.4%
same,growth,UO-31 renal; 10 µM unless noted,34.4%
same,growth,TK-10 renal; 10 µM unless noted,106%
same,growth,ACHN renal; 10 µM unless noted,57.3%
same,growth,CAKI-1 renal; 10 µM unless noted,77.8%
same,growth,A498 renal; 10 µM unless noted,115%
same,growth,CCRF-CEM leukemia; 10 µM unless noted,0.746% (active)
same,growth,MOLT-4 leukemia,35.5%
O=C1CCC(N2C(=O)c3cccc(NCCCCCC(=O)N4CCN(c5ccc6nc7c(nc6c5C(F)(F)F)C(=O)c5ncccc5C7=O)CC4)c3C2=O)C(=O)N1 (stereo not drawn),growth,SK-MEL-2 melanoma; 10 µM unless noted,-74.6% (active)
same,growth,EKVX NSCLC; 10 µM unless noted,-59.6% (active)
same,growth,SN12C renal; 10 µM unless noted,-79.6% (active)
same,growth,UO-31 renal; 10 µM unless noted,-94.5% (active)
same,growth,TK-10 renal; 10 µM unless noted,-9.44% (active)
same,growth,ACHN renal; 10 µM unless noted,-70.8% (active)
same,growth,CAKI-1 renal; 10 µM unless noted,-78.8% (active)
same,growth,A498 renal; 10 µM unless noted,-80.7% (active)
same,growth,CCRF-CEM leukemia; 10 µM unless noted,-23.1% (active)
same,growth,MOLT-4 leukemia,-25.6% (active)
Cc1nn(-c2ccccc2)c2nc(C)n(C(=O)N/N=C/c3ccccc3)c(=O)c12,growth,SK-MEL-2 melanoma; 10 µM unless noted,105%
same,growth,EKVX NSCLC; 10 µM unless noted,94.4%
same,growth,SN12C renal; 10 µM unless noted,97.9%
same,growth,UO-31 renal; 10 µM unless noted,74.1%
same,growth,TK-10 renal; 10 µM unless noted,123%
same,growth,ACHN renal; 10 µM unless noted,94.9%
same,growth,CAKI-1 renal; 10 µM unless noted,76.9%
same,growth,A498 renal; 10 µM unless noted,112%
same,growth,CCRF-CEM leukemia; 10 µM unless noted,96.3%
same,growth,MOLT-4 leukemia,102%
